Source: ChEMBL document CHEMBL1201862, “PubChem BioAssay data set” (2004)
Only a part of the results of these assays is listed, not drawn at random. Calls of active or inactive are those of the source. The rule behind the calls is not given here.

Target: Luciferin 4-monooxygenase (Photinus pyralis) (UniProt P08659)
Sequence (P08659 whole entry): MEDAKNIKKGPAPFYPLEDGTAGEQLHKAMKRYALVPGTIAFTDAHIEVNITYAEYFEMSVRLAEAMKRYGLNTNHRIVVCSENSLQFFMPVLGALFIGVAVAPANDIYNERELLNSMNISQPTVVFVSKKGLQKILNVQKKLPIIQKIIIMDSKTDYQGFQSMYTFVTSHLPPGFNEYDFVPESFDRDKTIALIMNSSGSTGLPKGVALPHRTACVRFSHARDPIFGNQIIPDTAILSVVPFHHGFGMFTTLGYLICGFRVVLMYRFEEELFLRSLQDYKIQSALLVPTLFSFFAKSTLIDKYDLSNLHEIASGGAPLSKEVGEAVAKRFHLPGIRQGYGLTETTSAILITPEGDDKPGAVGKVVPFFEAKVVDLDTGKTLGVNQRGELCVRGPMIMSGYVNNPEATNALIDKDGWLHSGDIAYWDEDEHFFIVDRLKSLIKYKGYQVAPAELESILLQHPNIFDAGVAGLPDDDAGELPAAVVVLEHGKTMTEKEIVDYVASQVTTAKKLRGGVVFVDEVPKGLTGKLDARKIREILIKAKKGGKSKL

`CC(O)[C@@H]1NC(=O)[C@H](CCCCN)NC(=O)[C@@H](Cc2c[nH]c3ccccc23)NC(=O)[C@H](Cc2ccccc2)NC(=O)[C@@H](NC(=O)[C@H](N)Cc2ccccc2)CSSC[C@@H](C(=O)N[C@H](CO)[C@@H](C)O)NC1=O` (stereo partly specified) was tested, and the Potency was “inactive”.
